# ChEMBL document CHEMBL2218924, “A broad activity screen in support of a chemogenomic map for kinase signalling research and drug discovery” (Biochem J, 2013)
# Target: T1, Tyrosine-protein kinase ZAP-70 (Homo sapiens) (UniProt P43403)
# T1 sequence (whole entry): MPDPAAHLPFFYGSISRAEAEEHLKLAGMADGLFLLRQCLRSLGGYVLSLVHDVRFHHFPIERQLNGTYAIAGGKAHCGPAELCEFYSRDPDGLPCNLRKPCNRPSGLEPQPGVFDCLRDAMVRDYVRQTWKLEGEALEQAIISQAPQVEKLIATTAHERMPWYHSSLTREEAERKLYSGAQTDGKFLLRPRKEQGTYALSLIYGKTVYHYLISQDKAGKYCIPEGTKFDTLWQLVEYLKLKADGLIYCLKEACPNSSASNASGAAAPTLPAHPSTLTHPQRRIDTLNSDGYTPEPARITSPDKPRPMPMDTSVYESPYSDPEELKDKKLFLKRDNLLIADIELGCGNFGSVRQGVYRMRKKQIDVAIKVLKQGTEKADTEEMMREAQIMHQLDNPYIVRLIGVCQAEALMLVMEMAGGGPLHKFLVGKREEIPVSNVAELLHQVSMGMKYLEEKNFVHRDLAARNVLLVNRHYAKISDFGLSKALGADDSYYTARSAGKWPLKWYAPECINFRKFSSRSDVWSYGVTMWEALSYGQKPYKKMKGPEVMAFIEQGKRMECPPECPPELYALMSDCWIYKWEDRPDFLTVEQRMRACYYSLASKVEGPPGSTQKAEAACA
# Conditions: at 10 µM
row,Compound,residual activity [%]
1,CCC(=O)Nc1ccc2ncnc(Nc3cccc(Br)c3)c2c1,109
2,COc1cc2ncnc(Nc3ccc(Oc4ccccc4)cc3)c2cc1OC,114
3,COc1cc2ncnc(Nc3ccc(O)c(Br)c3)c2cc1OC,105
4,CO[C@@H]1[C@H](N(C)C(=O)c2ccccc2)C[C@H]2O[C@]1(C)n1c3ccccc3c3c4c(c5c6ccccc6n2c5c31)C(=O)NC4,60
5,COc1ccc(-c2cnc3c(-c4ccsc4)cnn3c2)cc1,128
6,Cn1nc2c3c(cccc31)C(=O)c1ccccc1-2,85
7,Cn1cnc2cc3c(Nc4cccc(Br)c4)ncnc3cc21,89
8,O=C1NC(=O)C(c2cn(CCCn3ccnc3)c3ccccc23)=C1Nc1ccccc1,118
9,O=C(Nc1cccc(Nc2nccc(Nc3cccc(C(F)(F)F)c3)n2)c1)C1CC1,116
10,O=c1cc(N2CCOCC2)oc2c1ccc1ccccc12,93
11,Oc1c2ccccc2c2c3c(cccc13)N=N2,98
12,CCN(CC)CCNC(=O)c1c(C)[nH]c(/C=C2\C(=O)Nc3ccc(Cl)cc32)c1C,77
13,Cc1ccc(NC2=CC(=O)c3sc(C)nc3C2=O)cc1,96
14,COc1ccc(CNc2nc(N(CCO)CCO)nc3c2ncn3C(C)C)cc1,88
15,COc1ccc(S(=O)(=O)N(CCO)c2ccccc2CN(C)C/C=C/c2ccc(Cl)cc2)cc1,97
16,O=C(Nc1ccc(Cl)cc1)c1ccccc1NCc1ccncc1,142
17,O=c1cc(-c2cccc3c2Sc2ccccc2S3)oc(N2CCOCC2)c1,85
18,O=C(O)c1ccc2c3c1cccc3c(=O)n1c3ccccc3nc21,111

row,Compound,residual activity [%]
1,Ic1cccc(CSc2nnc(-c3ccncc3)o2)c1,102
2,Oc1n[nH]c2nnc(-c3c(-c4ccccc4)nn4ccccc34)cc12,99
3,Nc1ccc2ncnc(NCCc3ccc(Oc4ccccc4)cc3)c2c1,108
4,O=C(Nc1cccc(Nc2cc(Nc3cccc(C(F)(F)F)c3)ncn2)c1)C1CC1,101
5,CN(C)c1ccc(/C=C2\C(=O)Nc3ccccc32)cc1,115
6,Cc1cc2ncc(-c3ccccc3)nc2cc1C,98
7,NC(=O)Nc1sc(-c2ccc(F)cc2)cc1C(N)=O,107
8,COc1cc2ncnc(N3CCN(C(=O)Nc4ccc(Oc5ccccc5)cc4)CC3)c2cc1OC,98
9,COc1ccc(C(=O)Nc2sc3c(c2C(N)=O)CCCC3)cc1OC,114
10,CC(C)n1cnc2c(NCc3ccccc3)nc(NCCCO)nc21,119
11,O=c1c2ccccc2[nH]c(=S)n1CCN1CCC(=C(c2ccc(F)cc2)c2ccc(F)cc2)CC1,94
12,O=C(c1cc2cc(O)ccc2[nH]1)c1cc2cc(O)ccc2[nH]1,109
13,O=C(CCCc1ccc(-c2ccccc2F)cc1)Nc1ccc(O)cc1,109
14,O=C1Nc2ccc(Br)cc2/C1=C\c1cc2c([nH]1)CCCC2,124
15,CN(C)CCCn1cc(C2=C(c3c[nH]c4ccccc34)C(=O)NC2=O)c2ccccc21,118
16,O=C1Nc2cc(Br)ccc2/C1=C1/Nc2ccccc2/C1=N\O,95
17,Cn1sc(=O)n(Cc2ccccc2)c1=O,96
